# In all, about 69,000 compounds went through this assay and about 1,000 (1.4%) showed an effect of 50% or more. The sample as a whole holds a higher share of strong results than the screen did.
# Tested on: Leishmania donovani
# Assay: Leishmania intramacrophage assay
# Format: functional, organism-based
# Set-up: scale not given: in the data most compounds retested in dose-response had high values
compound,measurement,setting,value
Cc1oncc1C(=O)N1CCC(O)(CN2CCOCC2)C(C)(C)C1 (configuration not stated),Percent Effect,"30.3 µM, […]",22.16%
COc1cccc(CN(C)Cc2nc3c(cnn3C)c(=O)[nH]2)c1OC,Percent Effect,"30.3 µM, […]",-6.431%
COc1cc(NC2CCN(C3CCS(=O)(=O)CC3)CC2)ncn1,Percent Effect,"30.3 µM, […]",36.7%
Cc1nc2[nH]cnc(Nc3cnn(C)c3)c-2n1,Percent Effect,"30.3 µM, […]",10.52%
Cc1nc2[nH]cnc(Nc3cc(C)n(C)n3)c-2n1,Percent Effect,"30.3 µM, […]",75.58%
Cc1nc2[nH]cnc(Nc3ccn(C)n3)c-2n1,Percent Effect,"30.3 µM, […]",-6.289%
CCSCCC(=O)Nc1ncn(CC(=O)NCc2ccccc2)n1,Percent Effect,"30 µM, 30.03 µM",19.14%
O=C(c1c2c(N3CCOCC3)ncnc2n2ccccc12)N1CCCC1,Percent Effect,"30.3 µM, […]",16.59%
CN(C)CCN1CCOCC2(CCCN(C(=O)c3ccoc3)C2)C1.O=C(O)C(F)(F)F.O=C(O)C(F)(F)F (configuration not stated),Percent Effect,"30.3 µM, […]",9.003%
Cc1cc2cc(CNC3CCN(CC(=O)N(C)C)CC3)oc2cc1C,Percent Effect,"30.3 µM, […]",25.29%
Cc1cc2cc(CNC3CCN(CC4CCOC4)CC3)oc2cc1C (configuration not stated),Percent Effect,"30.3 µM, […]",70.06%
Cc1cc2cc(CNC3CCN(S(C)(=O)=O)CC3)oc2cc1C,Percent Effect,"30.3 µM, […]",23.07%
CC(C)Nc1oc(-c2ccc(S(=O)(=O)N(C)C)o2)nc1C#N,Percent Effect,"30.3 µM, […]",16.53%
CN(C)S(=O)(=O)c1ccc(-c2nc(C#N)c(NC(C)(C)C)o2)o1.Cl,Percent Effect,"30.3 µM, […]",70.96%
Cc1oc(-c2nc(C#N)c(NC3CC3)o2)cc1S(=O)(=O)N1CCCC1,Percent Effect,"30.3 µM, […]",1.943%
CN(C)S(=O)(=O)c1ccc(-c2nc(C#N)c(NC3CC3)o2)o1,Percent Effect,"30.3 µM, […]",20.5%
CN(C)S(=O)(=O)c1ccc(-c2nc(C#N)c(NC3CCCCC3)o2)o1,Percent Effect,"30.3 µM, […]",54.54%
CNc1oc(-c2ccc(S(=O)(=O)N(C)C)o2)nc1C#N,Percent Effect,"30.3 µM, […]",-4.203%
Cc1ccc(N2C[C@H](C(=O)N3CCOCC3)[C@@H]3CCO[C@@H]3C2)nn1,Percent Effect,"30.3 µM, […]",10.85%
O=C(O)C(F)(F)F.c1csc(CN2CCn3c(Cn4cncn4)cnc3C2)n1,Percent Effect,"30 µM, 30.03 µM",0.7173%
CC(C)(C)c1noc(CCCC(=O)N2CCCC(c3ccn[nH]3)C2)n1 (configuration not stated),Percent Effect,"30.3 µM, […]",-44.28%
COc1cc(S(=O)(=O)N2CCCc3ccccc32)cc(C(=O)O)c1OC,Percent Effect,"30 µM, 30.03 µM",1.897%
Cc1c(C(=O)NCc2ccnc(OCC(F)(F)F)c2)cnn1C,Percent Effect,30 µM,34.3%
O=C(c1ccccn1)N1CCc2c(nc(N3CCCC3)[nH]c2=O)C1,Percent Effect,"30 µM, 30.03 µM",-2.348%
Cc1cnn(-c2cccc(N3CCN(c4cc(C)nc(C)n4)CC3)n2)c1,Percent Effect,"30.3 µM, […]",-8.114%
Cc1cnn(-c2cccc(N3CCCCC3)n2)c1,Percent Effect,"30.3 µM, […]",-15%
Cc1cnn(-c2cccc(N3CCCC3)n2)c1,Percent Effect,"30.3 µM, […]",88.75%

# From ChEMBL document CHEMBL3988442, “University of Dundee, Small-Polar-MMV Screening Library” (2021)
